In PubChem BioAssay AID1445 (SRMLSC, 2008):
The campaign covered roughly 220,000 compounds. About 910 (0.41%) were called active. The full list was thinned out, with actives kept by preference. Results with a measured potency or affinity are listed apart. Unmarked numbers belong to inactive results.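 Rule for the calls: active = primary inhibition above the hit cutoff, then over 50% inhibition at one or more dose response concentrations (cut at about 23% in these data, passing the limit was not always enough); inconclusive = conflicting primary data, or primary hits not chosen for dose response; inactive = low primary inhibition, or under 50% at every dose.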

Molecular target: Aminopeptidase N (Plasmodium falciparum (isolate 3D7)) (UniProt O96935)
Sequence (O96935 whole entry, looked up): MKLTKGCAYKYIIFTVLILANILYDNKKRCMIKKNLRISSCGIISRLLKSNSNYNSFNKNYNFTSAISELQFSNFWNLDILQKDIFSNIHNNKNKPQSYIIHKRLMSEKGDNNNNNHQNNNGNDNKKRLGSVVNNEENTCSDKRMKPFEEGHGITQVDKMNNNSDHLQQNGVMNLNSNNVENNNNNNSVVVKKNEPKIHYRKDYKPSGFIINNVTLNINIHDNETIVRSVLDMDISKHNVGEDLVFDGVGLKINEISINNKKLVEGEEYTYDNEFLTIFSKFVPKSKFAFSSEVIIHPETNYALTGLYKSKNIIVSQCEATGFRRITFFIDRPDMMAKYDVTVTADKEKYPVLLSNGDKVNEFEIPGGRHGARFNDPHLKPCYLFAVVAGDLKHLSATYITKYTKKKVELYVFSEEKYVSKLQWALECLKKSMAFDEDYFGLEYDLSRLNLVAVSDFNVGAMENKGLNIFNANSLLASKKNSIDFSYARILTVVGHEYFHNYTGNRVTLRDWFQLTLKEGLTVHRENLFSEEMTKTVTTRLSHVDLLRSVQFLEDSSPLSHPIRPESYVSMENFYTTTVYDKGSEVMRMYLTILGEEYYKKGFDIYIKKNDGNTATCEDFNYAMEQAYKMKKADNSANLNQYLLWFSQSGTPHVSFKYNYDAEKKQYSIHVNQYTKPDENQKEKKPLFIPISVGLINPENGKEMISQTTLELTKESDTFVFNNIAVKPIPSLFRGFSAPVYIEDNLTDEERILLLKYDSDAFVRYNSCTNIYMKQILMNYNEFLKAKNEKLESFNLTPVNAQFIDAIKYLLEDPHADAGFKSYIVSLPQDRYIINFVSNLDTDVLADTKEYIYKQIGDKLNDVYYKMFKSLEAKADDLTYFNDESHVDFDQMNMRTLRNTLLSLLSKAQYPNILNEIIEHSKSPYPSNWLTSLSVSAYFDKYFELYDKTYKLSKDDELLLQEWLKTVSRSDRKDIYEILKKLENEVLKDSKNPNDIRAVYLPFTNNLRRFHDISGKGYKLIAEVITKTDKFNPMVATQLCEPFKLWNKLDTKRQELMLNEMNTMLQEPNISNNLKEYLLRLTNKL
Experiment: P. falciparum M1AAP inhibitors, biochemical, fluorogenic H-Leu-NHMec substrate, 1536-well (AID 1445);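 note: plate controls were DMSO full reaction for no effect and no enzyme background for full effect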
Details: recombinant M1AAP, H-Leu-NHMec fluorogenic kinetic assay
[1] = at 30 µM, hits give high values unless noted

CCOC(=O)c1c(NC(=O)c2ccc(-n3cnnn3)cc2)sc2c1CCCC2
inhibition [1]: 3.69%

COC(=O)c1cccc(NC(=O)C2COc3ccccc3O2)c1C (centres undefined)
inhibition [1]: 3.13%

CCOCCn1cnc2sc(C(=O)NCC(=O)OCC)c(C)c2c1=O
inhibition [1]: 1.07%

O=C(NCc1cccs1)C(Cc1ccccc1)NS(=O)(=O)c1cccs1 (centres undefined)
inhibition [1]: 13.3%

Cc1cccc(C)c1-n1c(C)cc(/C=N/NC(=O)CSc2ncccn2)c1C
inhibition [1]: 4.32%

CCOc1cc(CNc2ccccc2)cc(Br)c1OCc1ccccc1F
inhibition [1]: 6.06%

O=C(O)c1ccc(/C=N/NC(=O)c2cc(-c3ccc4c5c(cccc35)CC4)n[nH]2)cc1
inhibition [1]: 13.5%

Cc1c(N=Cc2nc3ccccc3[nH]2)c(=O)n(-c2ccccc2)n1C
inhibition [1]: 17.4%

Cc1ccn2c(Nc3ccc4c(c3)OCO4)c(-c3ccccn3)nc2c1
inhibition [1]: 12.3%

CCCCn1c(N)c(S(=O)(=O)c2ccc(C)cc2)c2nc3ccccc3nc21
inhibition [1]: 12.5%

CCOc1cc(/C=C2/NC(=O)N(Cc3ccccc3F)C2=O)ccc1O
inhibition [1]: 9.55%

CCNC(=O)COc1ccc(/C=N/NC(=O)c2cccnc2)cc1OC
inhibition [1]: 3.71%

Cc1cc(SCC(=O)N/N=C/c2ccc(O)c(O)c2)c(C)cc1Br
inhibition [1]: -0.74%

CCOC(=O)N(C)OC(=O)Nc1ccc(Cl)c(Cl)c1
inhibition [1]: 24% (active)

Cc1ccc(S(=O)(=O)N2CCCCC2)cc1NC(=O)CSc1nnc(N)s1
inhibition [1]: 11.9%

CC(=O)c1ccc(NC(=O)C(Cc2ccccc2)NC(=O)c2ccco2)cc1 (centres undefined)
inhibition [1]: 4.11%

CCn1c(NC(=O)c2ccccc2)c(-c2cccs2)c(=O)c2ccccc21
inhibition [1]: 7.57%

CC1(C)OC(=O)C(=NNc2ccccc2[N+](=O)[O-])C(=O)O1
inhibition [1]: 9.4%

NC(=O)CSc1nnc(-c2cccnc2)n1Cc1ccccc1
inhibition [1]: -0.97%

CCC(=O)NCc1cc(-c2nn(C)c(=O)c3ccccc23)ccc1C
inhibition [1]: 3.73%

Cc1ccc(C)c2c1cc(C)c1nnc(SCC(=O)N3CCCc4ccccc43)n12
inhibition [1]: 3.01%

CCN(CC)CCC(=O)Nc1cccc2c1C(=O)c1ccccc1C2=O
inhibition [1]: 7.62%

N/C(=N\OC(=O)CCCOc1ccccc1)c1ccc(Br)cc1
inhibition [1]: 5.3%

c1ccc(N2N=C(c3cccs3)CC2c2ccco2)cc1 (centres undefined)
inhibition [1]: 18.2%

CCN(CC)CCCNc1oc(-c2cccc(Cl)c2)nc1C#N
inhibition [1]: 12.2%

CCOC(=O)N=Nc1c(O)n(CC)c2ccccc12
inhibition [1]: 3.07%

COC(=O)c1ccc(NC(=O)C2CC2)o1
inhibition [1]: -0.61%

COc1ccc(Nc2nc(C(=O)N(CCO)Cc3ccccc3)cs2)cc1
inhibition [1]: 0.85%

Cc1ccc(NC(=O)CC2NCCN(Cc3ccccc3)C2=O)cc1 (centres undefined)
inhibition [1]: 8.69%

Cc1ccc(N(CC(=O)NN=C2CCN(C)CC2)S(=O)(=O)c2ccccc2)c(C)c1
inhibition [1]: -0.06%

O=C(Cn1cnc([N+](=O)[O-])n1)N/N=C/c1ccc2ccccc2c1
inhibition [1]: 10.2%

CCOC(=O)N1CCN(c2c(NCCCN(C)c3ccccc3)c(=O)c2=O)CC1
inhibition [1]: 6.93%

CCCc1nnc(NC(=O)Cn2c(=O)oc3ccccc32)s1
inhibition [1]: -0.7%

CCOC(=O)C(CC)/C(C)=N/NC(=O)c1ccc([N+](=O)[O-])cc1 (centres undefined)
inhibition [1]: 2.15%

C=C1CCN([C@H](C(=O)NCc2ccco2)C(C)C)S(=O)(=O)c2ccccc21
inhibition [1]: 11%

CC(=O)c1cccc(NC(=O)N2CCCC2C(=O)Nc2cc(C)ccc2C)c1 (centres undefined)
inhibition [1]: -1.28%

COc1ccc(NC(=O)N2CCCC2C(=O)Nc2ccc(C)cc2)cc1 (centres undefined)
inhibition [1]: -3.34%

CC1(C)CC(=O)C2=C(C1)N=C1SCCC(=O)N1C2c1cccc([N+](=O)[O-])c1 (centres undefined)
inhibition [1]: 18%

Cc1c(NS(=O)(=O)c2cccc(C(=O)NCc3ccncc3)c2)c(=O)n(-c2ccccc2)n1C
inhibition [1]: -2.28%

Cc1c(NC(=O)c2ccccc2NS(=O)(=O)c2ccc(F)cc2)c(=O)n(-c2ccccc2)n1C
inhibition [1]: 20.1%

CC(=O)Nc1ccc(S(=O)(=O)Nc2c(C)n(C)n(-c3ccccc3)c2=O)cc1
inhibition [1]: 0.31%

Cc1c(NC(=O)c2ccccc2NS(=O)(=O)c2ccc(Br)cc2)c(=O)n(-c2ccccc2)n1C
inhibition [1]: 24.5% (active)

Cc1c(NS(=O)(=O)c2ccc(C(=O)NCc3ccccc3)cc2)c(=O)n(-c2ccccc2)n1C
inhibition [1]: 0.49%

Cc1ccc(S(=O)(=O)Nc2c(C)n(C)n(-c3ccccc3)c2=O)cc1C(=O)NCc1ccccn1
inhibition (at 30 µM, hits give high values): 28.8% (active)
inhibition (at 100 µM (top of the series)): 42.4%

CC1=C(CCN2CCN(C(C)C)C(CCO)C2)C(C)(C)CCC1 (centres undefined)
inhibition [1]: 2.23%

CCn1c(Cn2nnc(-c3ccccc3)n2)nnc1SCC(=O)Nc1cccc(C(C)=O)c1
inhibition [1]: 0.07%

COc1ccc(/C=N/NC(=O)c2cc(Br)ccc2O)cc1Cn1cc(Cl)cn1
inhibition [1]: 0.18%

O=c1[nH][nH]c(-c2ccccc2)c1C=Nc1ccc(C(F)(F)F)cc1
inhibition [1]: 2.58%

CC1=C(C#N)c2nc(N)c(C#N)c(C)c2/C1=C\c1ccc(C)cc1
inhibition [1]: 6.97%

CC1=C(C#N)c2nc(N)c(C#N)c(C)c2/C1=C\c1ccc(OCC(=O)O)c(Cl)c1
inhibition [1]: 11.5%

COC(=O)c1ccc(/C=C/c2ccc3cccc(OC)c3n2)cc1
inhibition [1]: 20.2%

CSc1ccc(/C=C/c2ccc3cccc(O)c3n2)cc1
inhibition [1]: 8.1%

O=C(COc1ccc(F)cc1)N(c1ccccn1)C1CCCCC1
inhibition [1]: 2.11%

COc1ccc(N2C(=O)C3CCCN3C2c2cccc(OC)c2OC)cc1 (centres undefined)
inhibition [1]: 3.05%

CCN(CC)CC(O)Cn1c(-c2ccccc2Cl)nc2ccccc21 (centres undefined)
inhibition [1]: 3.4%

Cc1ccc(CN2CCN(/N=C/c3ccc(C(F)(F)F)cc3)CC2)cc1
inhibition [1]: 5.42%

C#CCCOC(=O)N1C2=NC(C(=O)OC)=C(C(=O)OC)[C@@H]3N(Cc4ccccc4)c4ccccc4[C@]23C[C@H]1C(=O)OC
inhibition [1]: 8.52%

C#CCCOC(=O)N1C2=NC(C(=O)OC)=C(C(=O)OC)[C@@H]3N(C)c4ccccc4[C@]23C[C@H]1C(=O)OC
inhibition [1]: 3.66%
